Only some compounds are listed: those with a hit (about 7.3% of all), similar ones and a draw of the others.
SMN2 splice enh: SMN2 splice variant enhancement | HEK293 SMN2-luciferase splicing reporter, luminescence, 30-36 h | Potency, µM (highest dose often 46.1 µM), actives largely listed as activators | 210,000 compounds, 2.8% hits; note: nearly all actives have a fitted effect of over 55% in size
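qHTS luciferase splicing reporter: luminescence rises when SMN2 exon 7 is included in transfected HEK293 cells. Compound exposure lasted 30-36 h at 37C, with 4.5 mM final sodium butyrate as control, followed by a ONE-Glo read.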
FLuc counter: counter-screen for miR-21 project: firefly luciferase inhibitors or activators | P08659 | purified FLuc, Km substrates, luminescence inhibition | Potency, µM (doses to about 57.5 µM), actives largely listed as inhibitors | 360,000 compounds, 6.9% hits; note: nearly all actives have a fitted effect of over 55% in size
Target sequence (P08659 whole entry, looked up): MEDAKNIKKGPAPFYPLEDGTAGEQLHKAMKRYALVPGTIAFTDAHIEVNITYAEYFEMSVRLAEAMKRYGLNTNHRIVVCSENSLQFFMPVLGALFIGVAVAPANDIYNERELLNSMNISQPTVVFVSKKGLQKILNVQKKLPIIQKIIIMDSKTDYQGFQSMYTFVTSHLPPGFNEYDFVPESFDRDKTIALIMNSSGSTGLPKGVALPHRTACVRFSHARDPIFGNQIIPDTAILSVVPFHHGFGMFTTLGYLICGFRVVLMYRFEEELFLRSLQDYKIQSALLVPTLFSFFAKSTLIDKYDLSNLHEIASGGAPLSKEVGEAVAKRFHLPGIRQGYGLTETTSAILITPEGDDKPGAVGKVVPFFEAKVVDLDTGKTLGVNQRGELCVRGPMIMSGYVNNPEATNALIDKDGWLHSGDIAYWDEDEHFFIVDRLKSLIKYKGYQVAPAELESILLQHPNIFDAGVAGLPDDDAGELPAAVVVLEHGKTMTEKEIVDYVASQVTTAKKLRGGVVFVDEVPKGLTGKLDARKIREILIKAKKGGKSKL
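Biochemical qHTS of compounds, final roughly 60 µM downward over six points, against 10 nM purified firefly luciferase using Km concentrations of substrates (10 uM D-luciferin, 10 uM ATP) in Tris acetate pH 7.5 buffer; luminescence output.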
ELG1 genotox: genotoxicity induction in ELG1-luciferase HEK293T cells; 330,000 compounds, 1.3% hits; Potency, µM (highest dose often 46 µM), usual class: activators; HEK293T ELG1-luciferase reporter, luminescence, 16 h; AID 504466; note: nearly all actives have a fitted effect of over 60% in size
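16 hr compound incubation (37 °C, 5% CO2) of HEK293T cells carrying luciferase-tagged ELG1; luciferase then measured by ONE-Glo luminescence after 30 min at RT.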
NPC1 promoter act: NPC1 promoter activation. Huh7 NPC1 promoter luciferase reporter, 24 h. Potency, µM (highest dose often 9.22 µM), actives largely listed as activators. 320,000 compounds, 2.4% hits. AID 485313; note: nearly all actives have a fitted effect of over 60% in size
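In 1536-well qHTS, Huh7 cells harboring an NPC1 promoter–luciferase construct received compound for 24 h; activation was quantified by luminescence following luciferase reagent addition.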
Rab9 prom act: activators of Rab9 promoter; Huh7 Rab9 promoter-luciferase reporter, luminescence, 24 h; Potency, µM (top dose mostly 9.22 µM), hits mostly activators; 320,000 compounds, 2.8% hits; note: nearly all actives have a fitted effect of over 60% in size
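Huh7 cells stably carrying Rab9 promoter–luciferase reporter, plated 1500 cells/well, compound added after 2 h and incubated 24 h at 37 °C; luciferase luminescence then read after 10 min with detection reagent.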
Luc counter: counter-screen: inhibitors of Kinase-Glo firefly luciferase; Q27757; Kinase-Glo luciferase, ATP luminescence, 8 min; Potency, µM (highest dose often 38.3 µM), actives largely listed as inhibitors; 200,000 compounds, 0.28% hits; AID 1379; note: nearly all actives have a fitted effect of over 60% in size
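Compounds were added to a substrate mix at pH 7.2 (50 mM imidazole, 10 uM ATP, within the enzyme's linear range), followed by Kinase-Glo detection reagent; luminescence was measured after 8 minutes at ambient temperature.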
A number is an active result; 0 = inactive; ? = inconclusive; - = no result shown; [ ] = remark or other dose. Calls come from the whole dose curve; as a rule, active = well fitted curve in the direction sought with a large enough effect; inconclusive = small, poorly fitted or top-dose-only effect, or another doubt; inactive = no such curve, though single readings can be large; an effect the other way counts as inactive or inconclusive.

SMILES	SMN2 splice enh	FLuc counter	ELG1 genotox	NPC1 promoter act	Rab9 prom act	Luc counter
O=C(Nc1ccccc1)Nc1ccc(Cl)c([N+](=O)[O-])c1	0	19µM	0	0	0	0
O=C(NNC1=NS(=O)(=O)c2ccccc21)c1ccc(Cl)cc1	0	3.4µM	0	?	?	0
COC(=O)c1c(NC(=O)COc2cc(C)c(Cl)c(C)c2)sc2c1CCCC2	0	0	-	-	-	-
Cc1cc(OCc2nc3ccccc3s2)ccc1N	-	1.5µM	2.9µM	1µM	0.56µM	-
CC1CCc2c(sc(NC(=O)C3CCCO3)c2C#N)C1 (configuration not stated)	11.2µM	10.7µM	?	3.55µM	3.16µM	0
CCOc1ccc(OCC)c(Nc2nc3ccc(Cl)cc3n3cnnc23)c1	0	0	-	-	-	-
CCOC(=O)CNC(=O)c1cc2c(=O)n3cccc(C)c3nc2n1C	-	0	-	-	-	-
Clc1ccc(C2=Nn3c(nnc3-c3n[nH]c4c3CCC4)SC2)cc1Cl	10µM	0	?	0	0	0
S=C(NCCCc1ccccc1)NC1CCCCC1	-	0	0	0	0	-
COC(=O)C1(C(=O)OC)Cc2conc2[C@H]1c1ccccc1	0	-	-	-	-	0
O=C(Nc1ccc(F)cc1)C1COc2ccccc2O1 (configuration not stated)	-	?	0	0	0	-
COCCN(CCOC)c1nc(C)nc2c1nc(-c1ccccc1)n2CCCN(C)C	0	-	-	-	-	0
COc1ccc(-c2cn3cccnc3n2)cc1NC(=O)c1cc(OC)c(OC)c(OC)c1	0	21.3µM	0	0	0	0
Cc1cc(C)cc(NC(=O)C(=O)NCC2CCCO2)c1 (configuration not stated)	0	0	0	0	0	0
S=C(c1ccc(-c2ccc(Br)cc2)o1)N1CCCCC1	-	?	0	0	0	0
Cc1cccc(-c2nc(C#N)c(N3CCCCCC3)o2)c1	?	11µM	16µM	0	0	0
COc1nc(-c2ccc(C)cc2)ccc1-c1noc(-c2ccco2)n1	0	19µM	?	?	?	0
CCCCC[C@H](O)/C=C/C=C\C/C=C\C=C\[C@@H](O)CCCC(=O)O	0	-	-	-	-	0
O=c1c(-c2ccc(F)cc2)nc2cnc(Nc3ccccc3)nc2n1Cc1cccs1	0	-	-	-	-	0
CCCCOc1ccc(-c2ncc([N+](=O)[O-])cn2)cc1	-	?	?	4µM	3.2µM	-
COC(=O)c1cccc(NC(=O)Cc2coc3cc(OC)ccc23)c1	0	17µM	0	0	?	0
C=C[C@@]1(C)CC[C@H](O)[C@H]2C(=O)CCC[C@@H]21	0	-	-	-	-	0
CC(=O)c1ccc(NC(=S)NCCc2cccc(Cl)c2)cc1	12.6µM	0	?	?	2.82µM	0
CCn1c(SCC(=O)c2cccs2)nnc1-c1ccco1	0	21µM	0	0	0	0
O=C(O)c1ccccc1OP(=O)(O)O	0	-	-	-	-	0
SMILES	SMN2 splice enh	FLuc counter	ELG1 genotox	NPC1 promoter act	Rab9 prom act	Luc counter
COc1cccc(N2CC(NC(=O)Cc3cccs3)CC2=O)c1 (configuration not stated)	-	0	-	-	-	-
C[C@H](N)CCP(=O)(O)O	0	-	-	-	-	-
O=C(N/N=C/c1cccs1)c1c[nH]c2ccccc12	11µM	6µM	?	3.2µM	2.8µM	0
O=[N+]([O-])c1ccc(Sc2cccc[n+]2[O-])c2nonc12	-	4.8µM	0	0	0	-
O=C(O)C1CCC(c2ccc(-c3ccccc3)cc2)CC1 (configuration not stated)	-	6.75µM	?	2.82µM	?	-
CC(NS(=O)(=O)c1cccc(Cl)c1)C(=O)Nc1ccc(-c2nc3ccccc3s2)cc1 (configuration not stated)	20µM	16.9µM	?	?	2.82µM	0
COc1ccc(-c2nn(-c3ccccc3)cc2/C=C/C(=O)OCC(=O)Nc2ccccc2C#N)cc1	0	0	?	0	0	0
NC(=O)CSc1nnc(NC(=O)C23CC4CC(CC(C4)C2)C3)s1	-	?	0	?	0	-
CC(NC(=O)CCc1nnc(-c2ccc(-c3ccccc3)cc2)o1)c1nccs1 (configuration not stated)	10µM	17µM	0	0	0	0
CC(=O)N1c2ccc(N=Cc3cc(Br)cc(Br)c3O)cc2CC1C (configuration not stated)	-	9.5µM	0	0	0	-
O=C1N(c2ccccc2)CCN1c1ccccc1	-	1.5µM	?	0.5µM	1.1µM	-
Cc1cc(C(=O)COc2ccccc2C(N)=O)c(C)n1CC1CCCO1 (configuration not stated)	0	?	0	0	0	0
CCCCn1cnc2c(sc3nc4c(cc32)CSC(C)(C)C4)c1=O	4µM	1.1µM	?	0.63µM	1.1µM	0
COc1ccccc1C(=O)Nc1nc2ccccc2[nH]1	-	0.019µM	?	?	0	-
Clc1ccccc1-c1nnc(-c2ccc3c(c2)OCO3)o1	5µM	2.7µM	0	1.4µM	1.3µM	?
COc1ccc(-c2cn3cc(C)ccc3n2)cc1Br	2.2µM	0.48µM	?	0.89µM	1.3µM	0
O=C(Nc1c(-c2ccccc2)nc2ccccn12)c1cccs1	0	0	0	0	0	0
COCCNC(=O)c1nc2ccccc2s1	0	17µM	0	0	0	0
COc1ccccc1CCNS(=O)(=O)CCNC(=O)c1ccccc1	-	0	0	0	0	-
O=C(O)c1c(Cl)c(Cl)c(Cl)c(Cl)c1-c1c2cc(I)c(=O)c(I)c-2oc2c(I)c(O)c(I)cc12	-	-	-	-	-	13µM
O=C1CN2CCN(CC2)CC(=O)Nc2ccc(cc2)S(=O)(=O)c2ccc(cc2)NC(=O)CN2CCN(CC2)CC(=O)Nc2ccc(cc2)S(=O)(=O)c2ccc(cc2)N1	0[9.22 µM]	-	-	-	-	0[7.66 µM]
CC1CCN(c2ccc(C(=O)NCc3cccs3)cn2)CC1	0	23.9µM	?	?	?	0
Cc1c(/N=C(\[O-])Nc2ccc(Br)cc2)sn[n+]1C	-	1.1µM	0.37µM	0.28µM	0.1µM	-
C[C@]12CC[C@H](O)CC1=CC[C@H]1[C@@H]2CC[C@@]2(C)C(N(CCO)CCO)CC[C@@H]12 (some centres not stated)	0[9.22 µM]	-	-	-	-	0[7.66 µM]
Cc1cccc(C2=N[C@@H](CC(C)C)CO2)c1	-	-	-	-	-	0
CC(=O)Nc1cccc(C(=O)/C=C/c2ccc(Br)cc2)c1	0	?	0	0	0	0
Nc1ccc2nc(-c3ccccc3)sc2c1	0.5µM	0.3µM	-	-	-	7.9µM
CCN(CC)S(=O)(=O)c1cc(C(=O)Nc2ccc(Cl)cn2)ccc1C	1.6µM	2.4µM	1.8µM	1.8µM	1.6µM	0
